Results published in PubChem BioAssay (NCATS).
Inconclusive results are not listed. Active and inactive are the calls of the source. Calls follow the shape of the dose curve; as a rule, active = well fitted activation curve with a large enough effect; inconclusive = small, poorly fitted or top-dose-only effect; inactive = flat fitted curve, though single readings scatter.

System: not listed separately
Test: qHTS assay for environmental chemicals that activate the Aryl hydrocarbon Receptor (AhR) signaling pathway (AID 651777); also: nearly all actives have a fitted effect of over 15% in size; also: potency is read from the fitted curve at half-maximal effect; as to activation: % of control where 0% means no effect
Conditions: 1A2-DRE human hepatoma cells, luciferase, 24 h; activation: stronger effect = higher value
In short: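 Stable CYP1A2 promoter/DRE-luciferase human hepatoma line treated 24 hr; One-Glo luminescence, 30 min RT.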

Compound | activation | Potency
CCC[CH2][Sn]([CH2]CCC)([CH2]CCC)[O]C(=O)c1ccccc1 | -10.5% (inactive) | 
Cc1c2ccccc2c(C)c2c1ccc1ccccc12 |  | 25.1 µM (active)
CC[C@H](C)[C@H]1O[C@]2(C=C[C@@H]1C)C[C@@H]1C[C@@H](C/C=C(\C)[C@@H](O[C@H]3C[C@H](OC)[C@@H](O[C@H]4C[C@H](OC)[C@@H](NC)[C@H](C)O4)[C@H](C)O3)[C@@H](C)/C=C/C=C3\CO[C@@H]4[C@H](O)C(C)=C[C@@H](C(=O)O1)[C@]34O)O2 | -12% (inactive) | 
[Cl][Sn]([c]1ccccc1)([c]1ccccc1)[c]1ccccc1 | -11.4% (inactive) | 

Target: Peroxisome proliferator-activated receptor alpha (Homo sapiens) (UniProt Q07869)
Test: qHTS assay for small molecule agonists of the peroxisome proliferator-activated receptor alpha (PPARalpha) signaling pathway (AID 651778); also: % of control where 0% means no effect
Conditions: PathHunter PPARalpha complementation, chemiluminescence, 6 h; max response: stronger effect = higher value
In short: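 Chemiluminescence from complemented enzyme reported PPARalpha activation in cells after 6 hr of compound treatment at 37 C. The detection reagent was incubated for 60 min at room temperature, and compounds were scored as agonists.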

Chain of Peroxisome proliferator-activated receptor alpha (Homo sapiens) (Q07869 whole entry, looked up): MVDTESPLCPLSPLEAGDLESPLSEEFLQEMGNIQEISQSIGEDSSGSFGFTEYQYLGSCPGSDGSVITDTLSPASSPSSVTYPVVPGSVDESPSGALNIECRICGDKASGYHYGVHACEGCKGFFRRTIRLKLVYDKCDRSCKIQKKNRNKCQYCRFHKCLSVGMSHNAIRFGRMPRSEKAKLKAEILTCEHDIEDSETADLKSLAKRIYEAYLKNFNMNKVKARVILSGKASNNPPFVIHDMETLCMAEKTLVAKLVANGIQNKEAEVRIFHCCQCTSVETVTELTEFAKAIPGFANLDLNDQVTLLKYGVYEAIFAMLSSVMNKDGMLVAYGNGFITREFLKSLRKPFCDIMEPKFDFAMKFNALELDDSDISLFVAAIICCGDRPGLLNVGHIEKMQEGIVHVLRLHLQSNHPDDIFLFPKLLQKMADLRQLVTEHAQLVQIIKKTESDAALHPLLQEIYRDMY

Compound | max response
CCC[CH2][Sn]([CH2]CCC)([CH2]CCC)[O]C(=O)c1ccccc1 | -0.767% (inactive)
CC[C@H](C)[C@H]1O[C@]2(C=C[C@@H]1C)C[C@@H]1C[C@@H](C/C=C(\C)[C@@H](O[C@H]3C[C@H](OC)[C@@H](O[C@H]4C[C@H](OC)[C@@H](NC)[C@H](C)O4)[C@H](C)O3)[C@@H](C)/C=C/C=C3\CO[C@@H]4[C@H](O)C(C)=C[C@@H](C(=O)O1)[C@]34O)O2 | 4.77% (inactive)
[Cl][Sn]([c]1ccccc1)([c]1ccccc1)[c]1ccccc1 | -6.19% (inactive)
